In PubChem BioAssay AID720647 (Broad Institute, 2013) one finds inhibition data, which are given here for 47 compounds.

Hit rate of the full screen: of about 380,000 compounds, about 1,300 (0.34%) were called active.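 Rule for the calls: active = drop in luminescence signal, shown as inhibition above about 50% in the replicate tests (limit read from the data, passing the limit was not always enough); inconclusive = probably only some replicates passing the limit; inactive = the rest.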 Shown is part of a subset that was picked to be rich in actives.

The test system of this assay is Drosophila bursicon receptor LGR2 (rickets). The assay can be described thus: LGR2 cAMP reporter signal reduction – cell-based, HEK293, CRE-luciferase reporter, bursicon stimulation, primary screen (AID 720647).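 Note: agonist challenge used bursicon conditioned medium at about half maximal strength.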 As to conditions: bursicon-stimulated, 4 h, at 9.99 µM, hits give high values. On the technique in general: A reporter such as luciferase makes a cellular process visible.
As to `Cc1cc(C(=O)COc2ccccc2Cl)c(C)n1C1CC1`, the inhibition (as a rule, the change of the read-out against control, counted positive when it falls) was -70% (inactive).

Turning to `Cc1ccc2nc(-c3ccc(Br)cc3)cn2c1`, the inhibition was 96.2% (active).

Turning to `CCC(=O)N1CC[C@H]2[C@@H]1c1cc(-c3ccc(C#N)cc3)ccc1N(C)[C@H]2CO`, the inhibition was -10.9% (inactive).

Turning to `C[C@@H]1CN([C@@H](C)CO)C(=O)c2cc(-c3ccc(C#N)cc3)cnc2O[C@@H]1CN(C)Cc1cccnc1`, the inhibition is 21.1% (inactive).

Regarding `O=C(Nc1ccccc1Cl)/C(Cl)=C(\Cl)S(=O)c1ccccc1` (configuration not stated), the inhibition is 98.9% (active).

Consider `C=CCN1CCN(C(=O)CCCc2ccccc2)CC1`, for which the inhibition was 66.7% (active).

Turning to `COc1ccccc1Cc1c(-c2ccc(F)cc2)nc2ccc(C)cn12`, the inhibition is -38.1% (inactive).

Consider `N[C@@H](Cc1ccccc1)C(=O)N1CCOCC1`, for which the inhibition was -3.78% (inactive).

With `C[C@@H]1CN([C@@H](C)CO)C(=O)c2cc(NC(=O)Cc3ccccc3)ccc2O[C@H]1CN(C)CC1CC1`, the inhibition is -1.21% (inactive).

Turning to `CCC(=O)N1CC(=O)N2[C@@H](CO)[C@H](c3ccc(C#CC4CCCC4)cc3)[C@@H]2C1`, the inhibition was -13.8% (inactive).

On to `C=CC[n+]1c(-c2ccc(C)cc2)csc1NNC(=O)Nc1ccccc1`, for which the inhibition was 6.29% (inactive).

As to `COC(=O)N(C)C[C@H]1OCc2ccccc2-c2ccccc2C(=O)N([C@@H](C)CO)C[C@H]1C`, the inhibition was 2.52% (inactive).

In the case of `C[C@@H]1CCCCO[C@@H](CN(C)C)[C@@H](C)CN([C@H](C)CO)C(=O)c2cc(N(C)C)ccc2O1`, the inhibition is -6.42% (inactive).

For the compound `COc1ccc(-c2cn(CC[C@H]3CC[C@@H](N)[C@H](CO)O3)nn2)cc1`, the inhibition was -5.75% (inactive).

For the compound `COc1ccc(S(=O)(=O)N(C)C[C@H]2OCCCC[C@H](C)Oc3ccc(NC(=O)Nc4ccc5c(c4)OCO5)cc3C(=O)N([C@@H](C)CO)C[C@@H]2C)cc1`, the inhibition is 21.6% (inactive).

`CCOC(=O)C1=C(C)c2ccccc2OC1C(=O)OCC` (configuration not stated): the inhibition was -7.81% (inactive).

For `O=C(Nc1ccccc1F)N1CC(=O)N2[C@H](C1)[C@H](c1ccc(C#Cc3ccc(F)cc3)cc1)[C@@H]2CO`, the inhibition is 5.08% (inactive).

On to `Cc1nc(N2[C@H](CO)[C@H](c3ccccc3)[C@H]2CNCC2CCCCC2)sc1C`, for which the inhibition was -6.28% (inactive).

As to `Cc1ccc(S(=O)(=O)Nc2ccc3c(c2)C(=O)N([C@H](C)CO)C[C@H](C)[C@H](CN(C)S(=O)(=O)c2ccc(F)cc2)O3)cc1`, the inhibition was 2.4% (inactive).

Regarding `C[C@@H]1CN([C@@H](C)CO)C(=O)CCCn2cc(nn2)CO[C@H]1CN(C)Cc1ccc(C(=O)O)cc1`, the inhibition was 6.13% (inactive).

Regarding `CC=Cc1ccc2n(c1=O)C[C@H]1[C@H](CO)[C@@H](C(=O)NC3CCCC3)N(Cc3cccnc3)[C@@H]21` (mixture of isomers), the inhibition was 5.27% (inactive).

For `COc1ccc2c3c(n(C)c2c1)[C@H](CO)N(Cc1ccccc1)CC31CN(C(=O)c2ccccc2F)C1`, the inhibition was 13.5% (inactive).

Take `O=c1oc2ccccc2cc1-c1cn(-c2ccccc2)c(=S)[nH]1`: the inhibition is 102% (active).

On to `Cc1cnc(NC(=O)c2ccccn2)s1`, for which the inhibition was 59.5% (active).

For the compound `CCc1ccc2oc(-c3ccc(N)cc3)nc2c1`, the inhibition was 75.2% (active).

On to `O=C(CNCc1ccc(Cl)cc1)Nc1cccc(C(=O)O)c1`, for which the inhibition is 22.7% (inactive).

Regarding `O=C(Nc1ccccc1)N1CCCCN2[C@H](CO)[C@@H](c3ccc(-c4ccccc4F)cc3)[C@H]2C1`, the inhibition was 17.4% (inactive).

Turning to `COCC(=O)Nc1ccc2c(c1)[C@H]1C[C@@H](CC(=O)NCc3ccccc3F)O[C@H](CO)[C@H]1O2`, the inhibition is -12.4% (inactive).

Take `C[C@H]1CN([C@@H](C)CO)C(=O)c2ccccc2-c2ccccc2CO[C@H]1CN(C)S(=O)(=O)c1cccc(C#N)c1`: the inhibition was -1.55% (inactive).

For the compound `C[C@@H]1CN([C@@H](C)CO)C(=O)c2cc(NS(=O)(=O)c3ccccc3)ccc2O[C@H]1CN(C)CC1CCCCC1`, the inhibition is -4.25% (inactive).

For the compound `CC(=O)NC(c1ccccc1)c1nc(-c2ccccc2C)cs1` (configuration not stated), the inhibition is -19.2% (inactive).

For `Cc1cccc(-n2ncc(Cl)c(Cl)c2=O)c1`, the inhibition is 103% (active).

As for `O=C(C1CCCCC1)N1[C@H](CO)[C@@H](c2ccccc2)C12CN(Cc1cccc(Cl)c1)C2`, the inhibition was 1.64% (inactive).

Consider `COc1cccc2cc(C(=O)NCc3ccc(C)cc3)c(=N)oc12`, for which the inhibition was -0.361% (inactive).

As for `C=CCn1c(C)cc(C2=NNC(=NCC)SC2)c1C`, the inhibition was 84.5% (active).

Regarding `C[C@H](CO)N1C[C@H](C)[C@H](CN(C)CC2CC2)OCCCC[C@H](C)Oc2ccc(NC(=O)c3ccncc3)cc2C1=O`, the inhibition was -8.96% (inactive).

With `COc1ccccc1-c1cn(CC[C@@H]2CC[C@H](NC(=O)c3ccccc3F)[C@H](CO)O2)nn1`, the inhibition was 0.819% (inactive).

In the case of `COc1ccc(-c2onc3ccc(C(C)=O)cc23)cc1`, the inhibition was -9.6% (inactive).

Take `C[C@H]1CN([C@@H](C)CO)S(=O)(=O)c2ccc(-c3cccc(C#N)c3)cc2O[C@H]1CN(C)CC1CC1`: the inhibition is -1.41% (inactive).

Take `CCCNC(=O)C[C@@H]1CC[C@H]2[C@H](COc3ccc(NC(=O)c4ccc(Cl)cc4)cc3C(=O)N2C)O1`: the inhibition is -13.7% (inactive).

As to `C[C@@H]1CN([C@H](C)CO)C(=O)c2cc(NC(=O)CCCCCC(=O)Nc3ccccc3N)ccc2O[C@H]1CN(C)Cc1ccncc1`, the inhibition is -8.39% (inactive).

For the compound `Cc1c(C(=O)NCCN(C)C)oc2ccc(S(=O)(=O)N3CCCC3)cc12`, the inhibition is -6.68% (inactive).

As for `Cc1noc(C)c1S(=O)(=O)N(C)C[C@@H]1Oc2ccc(NC(=O)Cn3cnnn3)cc2CC(=O)N([C@@H](C)CO)C[C@H]1C`, the inhibition was 0.447% (inactive).

As to `CCS(=O)(=O)N1CC2(CN(Cc3ccccc3)[C@@H](CO)c3c2c2ccc(OC)cc2n3C)C1`, the inhibition was -9.3% (inactive).

In the case of `Cc1noc(C)c1S(=O)(=O)N(C)C[C@@H]1OCCCC[C@@H](C)Oc2ccc(NC(=O)c3ccccc3)cc2C(=O)N([C@@H](C)CO)C[C@@H]1C`, the inhibition is 12.5% (inactive).

Consider `COc1ccc(-c2cn(CC[C@@H]3CC[C@@H](NC(=O)CCN4CCCCC4)[C@@H](CO)O3)nn2)cc1`, for which the inhibition is -11.8% (inactive).

Regarding `C[C@H](CO)N1C[C@H](C)[C@@H](CN(C)S(=O)(=O)c2ccc(F)cc2)OCCCC[C@H](C)Oc2ccc(NC(=O)CCCN(C)C)cc2C1=O`, the inhibition was -10.7% (inactive).
